Insulin prom inh = TRM-6 insulin promoter activity inhibition | TRM-6 cells (human fetal islet line), insulin promoter-eGFP reporter, imaging; reporter expression induced with tamoxifen | actives 0.9% (n = 130,000) | inhibition, % at 2 µM;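 active = inhibition above the mean plus 3 SD, with well images judged a real hit on visual review, cut at about 60% in these data, passing the limit was not always enough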
Autophagy HCS = modulators of autophagy; MEF GFP-LC3 puncta imaging; test concentration mostly 10 µM; calls only at 10 µM (by protocol); actives 0.98% (n = 190,000);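 active = percentage of spot-positive cells more than 3 SD above its plate mean, without a fluorescence outlier flag or 80% toxicity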;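 note: spot-positive cell cutoff set from DMSO-treated cells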
Lmaj promast = inhibitors of Leishmania major promastigote growth; actives 9% (n = 200,000); AID 1063; Leishmania major promastigotes, resazurin fluorescence viability; inhibition, % at 10 µM; in the data active = inhibition above about 50%;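 note: promastigotes grown with compound for 44 hours at 28 °C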
WT yeast gro inh = growth inhibition of WT yeast, mitochondrial fusion screen. mitochondrial fusion phenotypic screen, WT strain. inhibition, % at 10 µM. actives 2.1% (n = 190,000); in the data active = inhibition above about 58%; tested in S. cerevisiae
Insulin prom up = MIN6 insulin promoter up-regulation; actives 0.3% (n = 190,000); MIN6 insulin promoter-GFP reporter, high-content imaging; hits give high values; AID 1625; z-score at 5 µM;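 active = z-score above 3 at 5 µM with at least 500 cells counted in the well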
* marks the source's active call; other numbers are inactive results; i = inactive; ? = inconclusive; nt = no result shown; + = active, no number. The list is not random: actives were taken first. Their share in the collection is about 11%.

SMILES	Insulin prom inh	Autophagy HCS	Lmaj promast	WT yeast gro inh	Insulin prom up
CN1CCN(c2nc(-c3ccccc3)ncc2S(=O)(=O)c2ccccc2)CC1	0	i	20	-8	0.25
Cc1cc2nc(-c3ccc(SCC(=O)Nc4nccs4)nc3)[nH]c2cc1C	nt	i	0	-23	-0.27
O=C(Nc1ccccc1)N1CCCC1	6	i	97*	12	0.03
Fc1ccc(Cn2nnnc2C(c2ccc(Cl)cc2)N2CCSCC2)cc1 (stereo not given)	-21	i	99*	44	-0.17
Cc1ccc(C(C(=O)NC(C)(C)C)N(CC2CCCO2)C(=O)Cn2nnc(-c3ccc(C)o3)n2)cc1 (stereo not given)	18	i	54*	3	0.58
COc1ccccc1N1CCN(C(=O)COc2cc(C)ccc2C)CC1	-11	i	64*	1	-0.22
C/C(CCC12CC3CC(CC(C3)C1)C2)=N\NC(N)=S	-41	+	100*	78*	nt
Cc1[nH]n(-c2ccc([N+](=O)[O-])cc2)c(=O)c1C=NCCc1c(C)[nH]c2ccccc12	nt	i	21	30	0.04
Oc1ccc(N=Nc2nc(-c3ccccc3)c(-c3ccccc3)[nH]2)cc1	-17	i	96*	92*	-0.9
CC(C)(C)NC(=O)C(c1ccncc1)N(C(=O)C1CSC(=O)C1)c1ccccc1 (stereo not given)	nt	i	-5	-1	-0.32
COc1c2c(nc3occc13)C(CC=C(C)C)(OC)C(OC(C)=O)CC2 (stereo not given)	-31	i	2	-18	nt
O=S(=O)(NCCNc1ncc(C(F)(F)F)cc1Cl)C(F)(F)F	-18	i	-4	83*	-0.22
Cc1cccc(NC(=S)N2CCC(N(C)CC3CCCO3)CC2)c1C (stereo not given)	-28	i	82*	-20	nt
COC(=O)C1=C(N)Oc2cc(C)n(C)c(=O)c2C1c1ccc(Cl)cc1 (stereo not given)	-9	i	-4	-6	0.09
Cc1nc2ccc(NC(=O)N3CCSCC3)cc2nc1C	77*	i	3	0	-0.48
CCCCNC(=S)N1CCN(Cc2ccc3c(c2)OCO3)CC1	28	i	75*	-4	-0.11
CC(C)OC(=O)c1c2c(n3ccccc13)C(=O)c1ccccc1C2=O	nt	i	-4	-5	12*
CCc1nnc(NC(=O)C2(C)COC(c3ccc(OC)cc3)OC2)s1 (stereo not given)	0	i	5	-5	0.08
CCOC(=O)N1CCC(=NNc2nc3ccccc3s2)CC1	nt	nt	nt	nt	-1
COc1cccc(/C=C/C(=C2/C(=O)N(c3ccccc3)N=C2C)c2ccc(Br)cc2)c1OC	nt	i	100*	6	0.69
CC(C)CN1CN(Cc2ccccc2)CNC1=S	nt	i	-6	-5	-0.27
Cc1c(C(=O)NCCCN2CCOCC2)oc2c1C1(CCC2)SCCS1	-24	i	88*	-17	-0.23
N#CCSc1nnc(COc2cccc3ccccc23)n1-c1ccccc1	0	i	31	16	-0.68
CCOC(=O)C1(Cc2cccc(F)c2)CCN(Cc2cn(CC)nc2C)CC1	nt	i	71*	4	-0.99
NC(=O)c1cc2cc(Cl)ccc2oc1=Nc1cccc(C(F)(F)F)c1	12	i	-6	9	0.17
SMILES	Insulin prom inh	Autophagy HCS	Lmaj promast	WT yeast gro inh	Insulin prom up
CC(Sc1nc2cc(Cl)ccc2s1)C(=O)Nc1cccc(S(=O)(=O)N2CCOCC2)c1 (stereo not given)	-74	i	62*	25	-0.08
CN(C)c1ccc(C(=O)c2ccc(N(C)C)c3ccccc23)cc1	7	+	19	61*	-5.2
Clc1ccc(-c2nnnn2-c2ccc(Cl)c(Cl)c2)cc1Cl	-9	i	14	79*	nt
O=C1CC2(CCCC2)C(=O)N1c1ccc(S(=O)(=O)NCC2CC2)cc1Cl	nt	nt	nt	nt	1.4
COc1cc(OC)cc(C(=O)N[C@H](C(=O)OCC(=O)Nc2ccc(C(N)=O)cc2)C(C)C)c1	-16	i	56*	10	-0.34
CC(C)c1ccc(Nc2nc(NCc3ccco3)nc(N3CCOCC3)n2)cc1	nt	i	42	58*	-1.9
CC(C)N1CCN(Cc2ccc(C#CCCO)cc2)CC1CCO (stereo not given)	-14	i	-4	10	0.36
C/C(=N\NC(=O)C(=O)Nc1cc(C)ccc1C)c1ccncc1	nt	nt	nt	nt	-0.58
CCCn1c(=N)c(C(=O)NC2CCCC2)cc2c(=O)n3cccc(C)c3nc21	19	i	58*	-12	-1.1
COc1ccc(-c2ccc(C3C(C#N)=C(N)Oc4n[nH]c(C)c43)o2)cc1 (stereo not given)	3	i	71*	1	-0.42
Cn1cccc1-c1cc(C(=O)N/N=C/c2cccc(O)c2)[nH]n1	13	i	1	-10	0.22
Cc1cc(C)c2c(c1)/C(=C/C(=O)c1ccc(Br)s1)C(=O)N2	nt	i	100*	87*	-0.12
Cc1ccc(C)c(NC(=O)CSc2nnc(-c3ccccc3C)o2)c1	-33	i	-1	7	-1
Cc1cc(N2CCN(C)CC2)nc2ccc(NC(=S)N3CCN(c4ccc(F)cc4)CC3)cc12	7	i	100*	0	-0.65
COCCNC(=O)COC(=O)/C=C/c1c(C)nn(Cc2ccc(Cl)cc2Cl)c1Cl	12	i	-7	0	1.6
c1ccc2c(NCCCN3CCOCC3)c3ccccc3nc2c1	nt	+	100*	5	-0.8
CC[n+]1c(/C=C/N(C)c2ccccc2)oc2ccc(Cl)cc21	nt	i	100*	17	?
COc1ccc(/C=N/NC(=O)CNC(=O)c2ccc(S(=O)(=O)N3CCOCC3)cc2)cc1OC	nt	i	-8	-2	0.64
CCCCN(CCCC)C1=Nc2ccccc2N/C1=C(/C#N)C(=O)OCC	3	i	23	68*	-1.1
CCN(CC)CCCN(C(C)=O)c1nc(-c2cc(OC)ccc2OC)cs1	-42	i	100*	-6	-0.43
Cc1cc(OCCOc2cccc3cccnc23)cc(C)c1Cl	-41	i	-2	nt	nt

Screens: PubChem, several laboratories
